# PubChem BioAssay (EPA / NIEHS)
# Results filed as inconclusive are left out. The source made the active and inactive calls. The calls were made as follows: active = hit-call score of the fitted dose curve at least 0.9, where 1 is the maximum; inconclusive = response in the unintended direction; inactive = score below 0.9.
# How the values were obtained:
# [1] = target: human Adenosine A2a Receptor (AdoRA2a), ADORA2A (gene 135) (UniProt P29274); experiment: NVS_GPCR_hAdoRA2a: NovaScreen (NVS) G Protein-Coupled Receptor Assay for human Adenosine A2a Receptor (AdoRA2a) (AID 2283256)
# human Adenosine A2a Receptor (AdoRA2a), ADORA2A (gene 135), sequence (P29274 whole entry, looked up): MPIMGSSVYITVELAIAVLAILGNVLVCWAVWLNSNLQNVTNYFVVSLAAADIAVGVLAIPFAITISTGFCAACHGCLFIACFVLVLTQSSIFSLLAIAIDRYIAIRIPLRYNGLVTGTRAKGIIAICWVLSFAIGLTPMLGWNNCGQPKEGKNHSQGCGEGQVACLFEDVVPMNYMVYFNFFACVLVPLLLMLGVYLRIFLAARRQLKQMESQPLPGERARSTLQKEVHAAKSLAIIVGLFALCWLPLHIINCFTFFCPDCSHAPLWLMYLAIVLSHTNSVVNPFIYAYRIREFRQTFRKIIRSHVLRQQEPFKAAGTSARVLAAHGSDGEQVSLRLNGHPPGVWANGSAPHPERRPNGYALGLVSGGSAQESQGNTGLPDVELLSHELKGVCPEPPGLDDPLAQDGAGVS
# In short: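 Cell-free radioligand binding on membranes from HEK293 expressing the receptor; competitive displacement read 1.5 h after dosing by filter-based scintillation counting. Primary screen in duplicate at 25 uM; actives followed in concentration series, with DMSO as baseline.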
# [2] = target: human Adrenergic, Alpha 2c Receptor (Adra2C), ADRA2C (gene 152) (UniProt P18825); experiment: NVS_GPCR_hAdra2C: NovaScreen (NVS) G Protein-Coupled Receptor Assay for human Adrenergic, Alpha 2c Receptor (Adra2C) (AID 2283259)
# human Adrenergic, Alpha 2c Receptor (Adra2C), ADRA2C (gene 152), sequence (P18825 whole entry, looked up): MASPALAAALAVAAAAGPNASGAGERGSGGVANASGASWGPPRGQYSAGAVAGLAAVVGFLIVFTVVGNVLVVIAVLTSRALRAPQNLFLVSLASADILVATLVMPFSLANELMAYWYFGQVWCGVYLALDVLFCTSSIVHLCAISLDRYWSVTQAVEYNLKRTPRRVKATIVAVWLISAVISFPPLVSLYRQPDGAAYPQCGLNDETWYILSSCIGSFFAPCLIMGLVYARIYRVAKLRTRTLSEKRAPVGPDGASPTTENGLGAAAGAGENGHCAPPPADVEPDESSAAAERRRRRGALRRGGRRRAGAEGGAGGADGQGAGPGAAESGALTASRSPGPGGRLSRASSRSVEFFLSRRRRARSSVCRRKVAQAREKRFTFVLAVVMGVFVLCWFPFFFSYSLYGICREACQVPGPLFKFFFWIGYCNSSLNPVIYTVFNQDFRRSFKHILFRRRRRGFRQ
# In short: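 Radioligand binding on Sf9-expressed receptor membranes, 1 h after chemical dosing, filter-based scintillation read-out. Loss of binding fitted positively versus DMSO; primary duplicate screen at 25 uM, actives retested in concentration series.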
# [3] = target: human Serotonin, 5-Hydroxytryptamine Receptor 6 (5HT6), HTR6 (gene 3362) (UniProt P50406); experiment: NVS_GPCR_h5HT6: NovaScreen (NVS) G Protein-Coupled Receptor Assay for human Serotonin, 5-Hydroxytryptamine Receptor 6 (5HT6) (AID 2283253)
# human Serotonin, 5-Hydroxytryptamine Receptor 6 (5HT6), HTR6 (gene 3362), sequence (P50406 whole entry, looked up): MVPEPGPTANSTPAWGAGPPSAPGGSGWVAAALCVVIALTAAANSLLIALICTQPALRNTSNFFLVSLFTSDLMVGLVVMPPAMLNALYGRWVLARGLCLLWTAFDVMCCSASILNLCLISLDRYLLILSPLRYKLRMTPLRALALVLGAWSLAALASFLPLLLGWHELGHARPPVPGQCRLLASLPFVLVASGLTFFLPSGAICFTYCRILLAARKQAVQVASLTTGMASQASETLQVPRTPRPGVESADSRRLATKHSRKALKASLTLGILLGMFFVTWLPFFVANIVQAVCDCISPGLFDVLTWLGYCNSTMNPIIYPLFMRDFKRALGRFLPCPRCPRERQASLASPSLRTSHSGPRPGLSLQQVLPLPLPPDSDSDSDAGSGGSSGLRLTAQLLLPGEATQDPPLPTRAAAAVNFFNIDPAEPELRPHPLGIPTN
# In short: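 Radioligand binding to 5HT6 in HEK293-derived membranes, cell-free, 1 h after dosing; bound ligand measured by filter-based scintillation counting. Primary screen in duplicate at 25 uM; actives retested in concentration series.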
# [4] = target: human Serotonin, 5-Hydroxytryptamine Receptor 7 (5HT7), HTR7 (gene 3363) (UniProt P34969); experiment: NVS_GPCR_h5HT7: NovaScreen (NVS) G Protein-Coupled Receptor Assay for human Serotonin, 5-Hydroxytryptamine Receptor 7 (5HT7) (AID 2283255);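 also: hits reduce specific radioligand binding relative to DMSO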
# human Serotonin, 5-Hydroxytryptamine Receptor 7 (5HT7), HTR7 (gene 3363), sequence (P34969 whole entry, looked up): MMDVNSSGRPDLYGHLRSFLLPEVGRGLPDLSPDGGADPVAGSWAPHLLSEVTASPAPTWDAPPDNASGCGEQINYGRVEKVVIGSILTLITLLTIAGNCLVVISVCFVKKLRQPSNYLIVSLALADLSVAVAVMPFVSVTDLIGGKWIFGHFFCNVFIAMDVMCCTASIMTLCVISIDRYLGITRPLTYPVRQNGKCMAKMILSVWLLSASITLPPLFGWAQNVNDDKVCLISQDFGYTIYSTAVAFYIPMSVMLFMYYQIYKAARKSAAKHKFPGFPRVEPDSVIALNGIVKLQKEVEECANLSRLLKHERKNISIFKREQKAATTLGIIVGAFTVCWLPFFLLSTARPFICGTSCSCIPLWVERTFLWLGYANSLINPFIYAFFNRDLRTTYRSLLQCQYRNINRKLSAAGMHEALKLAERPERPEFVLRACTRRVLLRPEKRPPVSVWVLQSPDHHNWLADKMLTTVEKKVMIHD
# In short: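 Radioligand displacement on membranes from CHO cells expressing human 5HT7, 1 h incubation, filter-based scintillation counting. Primary screen used a single 25 uM concentration in duplicate; actives were followed up in concentration series.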
# [5] = target: human Dopamine Receptor D4.4 (DRD4.4), DRD4 (gene 1815) (UniProt P21917); experiment: NVS_GPCR_hDRD4.4: NovaScreen (NVS) G Protein-Coupled Receptor Assay for human Dopamine Receptor D4.4 (DRD4.4) (AID 2283264)
# human Dopamine Receptor D4.4 (DRD4.4), DRD4 (gene 1815), sequence (P21917 whole entry, looked up): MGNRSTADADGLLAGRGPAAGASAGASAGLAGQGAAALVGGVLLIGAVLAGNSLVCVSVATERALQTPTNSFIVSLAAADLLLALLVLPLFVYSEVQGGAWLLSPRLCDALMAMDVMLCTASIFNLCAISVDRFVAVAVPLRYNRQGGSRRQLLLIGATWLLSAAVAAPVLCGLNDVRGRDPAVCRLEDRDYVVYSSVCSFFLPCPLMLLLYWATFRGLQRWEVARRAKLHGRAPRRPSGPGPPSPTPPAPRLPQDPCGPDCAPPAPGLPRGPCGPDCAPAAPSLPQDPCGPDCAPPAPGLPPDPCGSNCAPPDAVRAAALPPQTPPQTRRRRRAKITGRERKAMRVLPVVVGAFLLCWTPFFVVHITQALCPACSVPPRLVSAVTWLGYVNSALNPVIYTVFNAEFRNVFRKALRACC
# In short: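 Radioligand displacement on human DRD4.4 from CHO-derived membranes, 1 hour incubation, bound counts read by filtration and scintillation. Primary screen in duplicate at 25 uM; actives followed up in concentration series.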
# [6] = target: human Dopamine Receptor D2 (DRD2), DRD2 (gene 1813) (UniProt P14416); experiment: NVS_GPCR_hDRD2s: NovaScreen (NVS) G Protein-Coupled Receptor Assay for human Dopamine Receptor D2 (DRD2) (AID 2283266)
# human Dopamine Receptor D2 (DRD2), DRD2 (gene 1813), sequence (P14416 whole entry, looked up): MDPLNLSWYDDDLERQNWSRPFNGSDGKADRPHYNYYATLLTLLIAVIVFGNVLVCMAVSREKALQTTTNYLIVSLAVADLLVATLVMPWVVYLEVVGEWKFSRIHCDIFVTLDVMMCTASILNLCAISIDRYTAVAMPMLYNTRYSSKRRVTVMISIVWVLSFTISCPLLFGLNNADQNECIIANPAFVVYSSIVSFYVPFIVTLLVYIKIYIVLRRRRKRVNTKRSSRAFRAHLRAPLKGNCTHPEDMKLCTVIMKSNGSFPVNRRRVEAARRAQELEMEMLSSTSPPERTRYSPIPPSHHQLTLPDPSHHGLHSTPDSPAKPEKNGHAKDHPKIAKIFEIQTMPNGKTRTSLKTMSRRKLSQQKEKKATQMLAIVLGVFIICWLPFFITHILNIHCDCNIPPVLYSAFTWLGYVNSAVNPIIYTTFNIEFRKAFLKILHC
# In short: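 Radioligand displacement used human DRD2 membranes extracted from CHO cells and was read by filter-based scintillation counting after 1.5 hours. Primary screening was in duplicate at 25 uM. Loss of signal versus DMSO was fitted, with concentration series in follow-up.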
# [7] = target: human Adenosine A1 Receptor (AdoRA1), ADORA1 (gene 134) (UniProt P30542); experiment: NVS_GPCR_hAdoRA1: NovaScreen (NVS) G Protein-Coupled Receptor Assay for human Adenosine A1 Receptor (AdoRA1) (AID 2283254)
# human Adenosine A1 Receptor (AdoRA1), ADORA1 (gene 134), sequence (P30542 whole entry, looked up): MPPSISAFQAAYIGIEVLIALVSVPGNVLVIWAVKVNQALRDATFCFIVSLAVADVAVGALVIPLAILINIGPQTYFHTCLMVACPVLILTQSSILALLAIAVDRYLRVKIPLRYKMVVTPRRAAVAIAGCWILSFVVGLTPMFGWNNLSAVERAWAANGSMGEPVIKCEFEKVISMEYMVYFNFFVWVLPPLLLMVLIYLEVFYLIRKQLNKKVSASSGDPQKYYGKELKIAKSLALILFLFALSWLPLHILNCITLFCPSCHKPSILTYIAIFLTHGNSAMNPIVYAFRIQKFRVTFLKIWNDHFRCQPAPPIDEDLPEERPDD
# In short: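 Each chemical is first tested twice at 25 uM, actives later in dilution series, against a radioligand bound to human cortex membranes; after 1 h, filter-retained counts are compared with DMSO controls, lower signal indicating displacement.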
# [8] = target: D(1A) dopamine receptor (Homo sapiens) (UniProt P21728); experiment: NVS_GPCR_hDRD1: NovaScreen (NVS) G Protein-Coupled Receptor Assay for human Dopamine Receptor D1 (DRD1) (AID 2283269)
# D(1A) dopamine receptor (Homo sapiens), sequence (P21728 whole entry, looked up): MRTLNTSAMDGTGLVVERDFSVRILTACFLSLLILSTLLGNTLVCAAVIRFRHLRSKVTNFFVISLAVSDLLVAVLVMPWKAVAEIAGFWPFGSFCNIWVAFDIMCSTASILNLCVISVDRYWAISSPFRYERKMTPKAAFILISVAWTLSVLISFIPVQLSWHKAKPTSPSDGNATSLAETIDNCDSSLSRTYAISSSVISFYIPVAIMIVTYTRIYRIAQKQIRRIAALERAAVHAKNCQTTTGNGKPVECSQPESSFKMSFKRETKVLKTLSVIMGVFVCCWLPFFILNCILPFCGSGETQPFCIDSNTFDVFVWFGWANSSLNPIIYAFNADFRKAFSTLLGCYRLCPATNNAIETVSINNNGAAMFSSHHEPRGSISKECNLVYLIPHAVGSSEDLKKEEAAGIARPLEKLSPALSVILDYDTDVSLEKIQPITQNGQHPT
# In short: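 Extracted HEK293 DRD1 is incubated 1 h with compound and a tritiated or iodinated radioligand, then filtered and counted. Screening runs 25 uM in duplicate with on-plate positive and negative controls.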
# [9] = target: human Adrenergic, Beta 1 Receptor (Adrb1), ADRB1 (gene 153) (UniProt P08588); experiment: NVS_GPCR_hAdrb1: NovaScreen (NVS) G Protein-Coupled Receptor Assay for human Adrenergic, Beta 1 Receptor (Adrb1) (AID 2283258)
# human Adrenergic, Beta 1 Receptor (Adrb1), ADRB1 (gene 153), sequence (P08588 whole entry, looked up): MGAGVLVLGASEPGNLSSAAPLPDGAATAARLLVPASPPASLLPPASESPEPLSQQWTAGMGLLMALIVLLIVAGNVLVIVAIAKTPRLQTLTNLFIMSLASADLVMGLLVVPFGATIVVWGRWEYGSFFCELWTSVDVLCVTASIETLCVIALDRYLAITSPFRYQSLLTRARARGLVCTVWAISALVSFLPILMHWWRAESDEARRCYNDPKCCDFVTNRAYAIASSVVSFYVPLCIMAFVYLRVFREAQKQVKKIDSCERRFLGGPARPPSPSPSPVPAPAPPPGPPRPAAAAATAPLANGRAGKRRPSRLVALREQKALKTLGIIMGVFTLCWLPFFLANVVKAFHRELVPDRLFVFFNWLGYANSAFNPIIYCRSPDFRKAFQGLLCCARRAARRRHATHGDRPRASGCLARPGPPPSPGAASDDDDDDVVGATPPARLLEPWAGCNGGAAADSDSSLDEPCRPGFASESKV
# In short: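 Cell-free radioligand displacement on receptor from human neuroepithelioma cells; 2 h after dosing, filter-based scintillation counting. Primary screen in duplicate at 25 uM, actives retested in concentration series; loss of signal vs DMSO baseline.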
# [10] = target: Beta-2 adrenergic receptor (Homo sapiens) (UniProt P07550); experiment: NVS_GPCR_hAdrb2: NovaScreen (NVS) G Protein-Coupled Receptor Assay for human Adrenergic, Beta 2 Receptor (Adrb2) (AID 2283261)
# In short: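 Filter-based radioligand binding using receptor prepared from CHO cells, 1 h incubation, scintillation counting. Primary screen in duplicate at 25 uM, actives retested in concentration series; loss of binding relative to DMSO.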
# [11] = target: human Adrenergic, Beta 3 Receptor (Adrb3), ADRB3 (gene 155) (UniProt P13945); experiment: NVS_GPCR_hAdrb3: NovaScreen (NVS) G Protein-Coupled Receptor Assay for human Adrenergic, Beta 3 Receptor (Adrb3) (AID 2283262)
# In short: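 Membranes from SK-N-MC cells pretreated with isoproterenol and 8-bromo-cAMP were used in a radioligand competitive displacement binding assay. Binding was read by filter-based scintillation counting 1 hour after dosing. Primary screening was in duplicate at 25 uM, with concentration series in follow-up.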
# [12] = target: human Endothelin Receptor Type A (ETA), EDNRA (gene 1909) (UniProt P25101); experiment: NVS_GPCR_hETA: NovaScreen (NVS) G Protein-Coupled Receptor Assay for human Endothelin Receptor Type A (ETA) (AID 2283265)
# In short: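 Cell-free radioligand displacement using SH-SY5Y-derived protein, 3 h incubation, filter-based scintillation counting. Primary screen in duplicate at 25 uM; actives then run in concentration-response up to 50 uM; loss of binding fitted versus DMSO.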
# [13] = target: human Endothelin Receptor Type B (ETB), EDNRB (gene 1910) (UniProt P24530); experiment: NVS_GPCR_hETB: NovaScreen (NVS) G Protein-Coupled Receptor Assay for human Endothelin Receptor Type B (ETB) (AID 2283267)
# In short: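 Human astrocytoma cell membranes; radioligand competitive binding read by filter scintillation counting 4 hours after dosing. Single-concentration duplicate screen at 25 uM, then singleton concentration-response up to 50 uM; loss of signal versus DMSO.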
# [14] = target: human Histamine 1 Receptor (H1), HRH1 (gene 3269) (UniProt P35367); experiment: NVS_GPCR_hH1: NovaScreen (NVS) G Protein-Coupled Receptor Assay for human Histamine 1 Receptor (H1) (AID 2283268)
# In short: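 Cell-free radioligand displacement at human H1 receptor, 1 h, filter scintillation counting; primary screen 25 uM in duplicate, hits in concentration series; loss of binding fitted vs DMSO.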
# [15] = target: Muscarinic acetylcholine receptor M1 (Homo sapiens) (UniProt P11229); experiment: NVS_GPCR_hM1: NovaScreen (NVS) G Protein-Coupled Receptor Assay for human Muscarinic, M1 Receptor (AID 2283270)
# In short: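 Cell-free radioligand displacement using membrane protein extracted from CHO cells, read by filter-based scintillation counting 1 h after dosing. Loss of bound signal fitted versus DMSO; primary screen single concentration 25 uM in duplicate, actives followed by concentration series.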
# [16] = target: Muscarinic acetylcholine receptor M3 (Homo sapiens) (UniProt P20309); experiment: NVS_GPCR_hM3: NovaScreen (NVS) G Protein-Coupled Receptor Assay for human Muscarinic, M3 Receptor (AID 2283272)
# In short: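 Radioligand displacement binding on human M3 receptor in CHO-derived membranes, 1 h incubation, filter-based scintillation counting. Primary screen in duplicate at 25 uM; actives followed up in concentration series; loss of signal versus DMSO.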
# [17] = target: Muscarinic acetylcholine receptor M2 (Homo sapiens) (UniProt P08172); experiment: NVS_GPCR_hM2: NovaScreen (NVS) G Protein-Coupled Receptor Assay for human Muscarinic, M2 Receptor (AID 2283273)
# Muscarinic acetylcholine receptor M2 (Homo sapiens), sequence (P08172 whole entry, looked up): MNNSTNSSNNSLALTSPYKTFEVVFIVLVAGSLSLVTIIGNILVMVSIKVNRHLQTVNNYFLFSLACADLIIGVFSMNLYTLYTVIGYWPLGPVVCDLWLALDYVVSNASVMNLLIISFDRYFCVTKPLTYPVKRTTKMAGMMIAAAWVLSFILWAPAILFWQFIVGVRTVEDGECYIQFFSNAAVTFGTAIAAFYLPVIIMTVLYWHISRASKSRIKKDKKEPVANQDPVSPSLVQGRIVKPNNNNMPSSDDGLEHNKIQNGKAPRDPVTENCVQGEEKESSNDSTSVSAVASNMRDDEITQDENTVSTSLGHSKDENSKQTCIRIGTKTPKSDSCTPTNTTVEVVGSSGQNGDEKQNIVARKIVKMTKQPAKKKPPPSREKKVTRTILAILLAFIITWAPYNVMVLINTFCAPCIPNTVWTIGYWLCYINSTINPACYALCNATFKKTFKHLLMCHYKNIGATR
# In short: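 CHO membrane prep, radioligand + test compound, 1 h; filtration, scintillation count. Screen 25 uM duplicate → conc. series for actives. Readout: decrease in binding vs DMSO control.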
# [18] = target: human Muscarinic, M4 Receptor, CHRM4 (gene 1132) (UniProt P08173); experiment: NVS_GPCR_hM4: NovaScreen (NVS) G Protein-Coupled Receptor Assay for human Muscarinic, M4 Receptor (AID 2283274)
# human Muscarinic, M4 Receptor, CHRM4 (gene 1132), sequence (P08173 whole entry, looked up): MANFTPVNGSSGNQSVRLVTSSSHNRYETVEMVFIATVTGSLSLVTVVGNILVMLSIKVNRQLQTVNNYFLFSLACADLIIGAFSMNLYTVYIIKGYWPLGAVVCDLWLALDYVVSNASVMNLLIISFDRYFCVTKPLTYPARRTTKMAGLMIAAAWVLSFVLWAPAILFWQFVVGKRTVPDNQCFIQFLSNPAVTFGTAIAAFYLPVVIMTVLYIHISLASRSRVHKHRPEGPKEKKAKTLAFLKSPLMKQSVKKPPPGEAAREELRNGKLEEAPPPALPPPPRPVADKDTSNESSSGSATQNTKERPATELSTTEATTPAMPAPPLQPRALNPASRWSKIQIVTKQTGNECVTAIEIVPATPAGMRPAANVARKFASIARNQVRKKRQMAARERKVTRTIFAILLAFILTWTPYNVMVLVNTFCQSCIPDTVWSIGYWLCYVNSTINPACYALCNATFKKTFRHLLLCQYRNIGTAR
# In short: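 Cell-free radioligand displacement using CHO-derived human M4 receptor protein, 1 h after dosing; bound radioactivity by filtration and scintillation counting. Primary screen single 25 uM duplicate, actives followed in concentration series.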
smiles,measurement,setting,value
O=C(O)C(F)(F)C(F)(F)C(F)(F)C(F)(F)C(F)(F)C(F)(F)C(F)(F)C(F)(F)F,AC50,[1],10.6 µM (active)
same,AC50,[2],25 µM (active)
COc1ccc(O)c(C(C)(C)C)c1,AC50,[3],25 µM (active)
same,outcome,[4],inactive
same,outcome,[5],inactive
same,AC50,[6],25 µM (active)
CCC(C)(c1ccc(O)cc1)c1ccc(O)cc1,AC50,[3],6.29 µM (active)
same,AC50,[7],25 µM (active)
same,AC50,[4],15.9 µM (active)
same,AC50,[8],11.3 µM (active)
CCCCCCCCCC[N+](C)(C)CCCCCCCCCC,AC50,[3],13.9 µM (active)
same,AC50,[4],5.73 µM (active)
same,AC50,[9],5.34 µM (active)
same,AC50,[2],3.53 µM (active)
same,AC50,[10],17.5 µM (active)
same,AC50,[11],7.1 µM (active)
same,AC50,[5],25 µM (active)
same,AC50,[12],6.49 µM (active)
same,AC50,[6],5.51 µM (active)
same,AC50,[13],16.4 µM (active)
same,AC50,[14],6.19 µM (active)
same,AC50,[8],2.6 µM (active)
same,AC50,[15],7.03 µM (active)
same,AC50,[16],3.37 µM (active)
same,AC50,[17],6.18 µM (active)
same,AC50,[18],3.56 µM (active)
Oc1c(Cl)c(Cl)c(Cl)c(Cl)c1Cl,outcome,[7],inactive
same,AC50,[1],13.1 µM (active)
CCCN(CCC)N=O,outcome,[9],inactive
CCC(=O)O[C@H]1CC[C@H]2[C@@H]3CCC4=CC(=O)CC[C@]4(C)[C@H]3CC[C@]12C,outcome,[17],inactive
same,AC50,[18],2.04 µM (active)
